Results: PubChem BioAssay (NCATS)
Inconclusive results are not listed. Calls of active or inactive are those of the source. Calls follow the shape of the dose curve; as a rule, active = well fitted curve in the direction sought with a large enough effect; inconclusive = small, poorly fitted or top-dose-only effect, or another doubt; inactive = no such curve, though single readings can be large; an effect the other way counts as inactive or inconclusive. Starred links: 1 amine or outer side, 2 acyl side, 3 side chain; linkers in the order of their positions; H or OH if unused. Positions of bridges follow the written chain, without caps; N, C: chain ends. Non-standard residues stand in square brackets, D forms with d. Residues, ends and D or L forms follow the SMILES beside them. Chains are numbered I, II in the order given. Actinocin(9to1) = Cc1c2oc3c(C)ccc(C(=O)[*:1])c3nc-2c(C(=O)[*:2])c(N)c1=O; NMeV = CN[CH](C(=O)O)C(C)C; Sar = CNCC(=O)O

How the values were obtained:
[1] = qHTS of pediatric cancer cell lines to identify multiple opportunities for drug repurposing: Confirmatory screen for LAN-5 cells (AID 1347113); also: nearly all actives have a fitted effect of over 65% in size
Procedure, shortened: (§1)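 Viability after 48 h compound treatment at 37C, 500-1,000 cells/well, read as ATP luminescence with CellTiter-Glo. Primary screens used 11-point (MIPE, 0.78 nM-46 µM) or 8-point (NPC, 0.59 nM-46 µM) final concentrations; follow-up screens used 11-point dilutions.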

[2] = qHTS of pediatric cancer cell lines to identify multiple opportunities for drug repurposing: Confirmatory screen for DAOY cells (AID 1347114); also: nearly all actives have a fitted effect of over 65% in size
Procedure, shortened: (§2)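 Viability measured as metabolically active cells via CellTiter-Glo luminescence following 48 hours of compound exposure, 11-point dilutions in confirmatory testing. 500-1,000 cells/well plated 5 hours before dosing; controls were DMSO and 2.3 µM bortezomib.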

[3] = qHTS of pediatric cancer cell lines to identify multiple opportunities for drug repurposing: Confirmatory screen for BT-37 cells (AID 1347117); conditions: BT-37 pediatric cancer cells, viability; activity change, negative = cytotoxic: at 45.9 µM (top of the series); also: nearly all actives have a fitted effect of over 55% in size
Procedure, shortened: as §1

[4] = qHTS of pediatric cancer cell lines to identify multiple opportunities for drug repurposing: Confirmatory screen for TC32 cells (AID 1347118);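 also: cells exposed to compound for 48 h before the read; nearly all actives have a fitted effect of over 65% in size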
Procedure, shortened: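 Luminescent CellTiter-Glo read-out of metabolically active TC32 cells after 48 h compound exposure. Primary: MIPE 11-point, 0.78 nM–46 µM; NPC 8-point, 0.59 nM–46 µM. Confirmatory: 11-point dilutions.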

[5] = qHTS of pediatric cancer cell lines to identify multiple opportunities for drug repurposing: Confirmatory screen for control Hh wild type fibroblast cells (AID 1347121); also: nearly all actives have a fitted effect of over 70% in size
Procedure, shortened: as §1

[6] = qHTS of pediatric cancer cell lines to identify multiple opportunities for drug repurposing: Confirmatory screen for Rh41 cells (AID 1347123); also: nearly all actives have a fitted effect of over 60% in size
Procedure, shortened: as §1

[7] = qHTS of pediatric cancer cell lines to identify multiple opportunities for drug repurposing: Confirmatory screen for SJ-GBM2 cells (AID 1347116); also: nearly all actives have a fitted effect of over 60% in size
Procedure, shortened: as §2

[8] = qHTS of pediatric cancer cell lines to identify multiple opportunities for drug repurposing: Confirmatory screen for NB-EBc1 cells (AID 1347115);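 also: cells exposed to compound for 48 h before the viability read; nearly all actives have a fitted effect of over 45% in size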
Procedure, shortened: as §1

[9] = qHTS of pediatric cancer cell lines to identify multiple opportunities for drug repurposing: Confirmatory screen for U-2 OS cells (AID 1347122); also: nearly all actives have a fitted effect of over 65% in size
Procedure, shortened: as §1

[10] = qHTS of pediatric cancer cell lines to identify multiple opportunities for drug repurposing: Confirmatory screen for MG 63 (6-TG R) cells (AID 1347119); also: nearly all actives have a fitted effect of over 55% in size
Procedure, shortened: as §1

Measured: Potency
Potency is read from the fitted curve at half-maximal effect.

Cc1c2oc3c(C)ccc(C(=O)NC4C(=O)NC(C(C)C)C(=O)N5CCCC5C(=O)N(C)CC(=O)N(C)C(C(C)C)C(=O)OC4C)c3nc-2c(C(=O)NC2C(=O)NC(C(C)C)C(=O)N3CCCC3C(=O)N(C)CC(=O)N(C)C(C(C)C)C(=O)OC2C)c(N)c1=O (stereo unspecified) (I: TVP[Sar][NMeV] / II: TVP[Sar][NMeV]; ester I:1-I:C, II:1-II:C; linker I:N-II:N via Actinocin(9to1); configuration not given here)
inactive: [5]
active: [1] 2.3 nM | [2] 36.9 nM | [3] 2.6 nM | [4] 16.5 nM | [6] 18.5 nM

COc1cccc2c1C(=O)c1c(O)c3c(c(O)c1C2=O)C[C@@](O)(C(=O)CO)C[C@@H]3O[C@H]1C[C@H](N)[C@@H](O)[C@H](C)O1
active: [1] 165 nM | [2] 1470 nM | [7] 737 nM | [3] 117 nM | [4] 131 nM | [6] 293 nM

CC(C)(N)c1ccc(-c2nc3ccccc3nc2-c2ccccc2)cc1
active: [1] 465 nM | [3] 18500 nM | [4] 1470 nM
inactive: [2] | [8] | [9]

CC(=O)NCC(=O)N1[C@H]2CC[C@H]1c1cc(Nc3ncc(C(F)(F)F)c(NC4CCC4)n3)ccc12
active: [1] 1470 nM | [8] 9270 nM | [7] 5850 nM | [3] 11700 nM | [4] 46.5 nM | [10] 233 nM | [9] 1850 nM | [6] 1310 nM

C=C1C(=CC=C2CCC[C@]3(C)[C@@H]([C@H](C)CCCC(C)(C)O)CC[C@@H]23)C[C@@H](O)C[C@@H]1O
active: [8] 2610 nM
inactive: [1] | [7] | [3] | [5] | [6]

CCOC(=O)[C@@H](N)Cc1ccc(-c2cc(O[C@H](c3ccc(Cl)cc3-n3ccc(C)n3)C(F)(F)F)nc(N)n2)cc1
inactive: [2] | [7] | [5]
active: [1] 23300 nM | [4] 23300 nM | [6] 14700 nM

CCC(C=C[C@@H]1OC(=O)C=C[C@H]1C)=C[C@H](C)CC=CC(C)=C[C@@H](C)C(=O)[C@@H](C)[C@H](O)[C@@H](C)CC(C)=CC(=O)O
active: [1] 5.1 nM | [2] 12.8 nM | [8] 36.1 nM | [3] 5.7 nM | [4] 14.4 nM | [9] 9.1 nM | [6] 12.8 nM

COc1cc(OC)c(C=CS(=O)(=O)Cc2ccc(OC)c(NCC(=O)O)c2)c(OC)c1
inactive: [5]
active: [1] 1170 nM | [2] 165 nM | [3] 657 nM | [4] 208 nM | [10] 208 nM | [9] 293 nM | [6] 293 nM

O=C(NC1CC1)c1cccc(-c2ccc3c(NC(=O)C4CC4)n[nH]c3c2)c1
inactive: [1] | [5]
active: [2] 9270 nM | [4] 5850 nM | [10] 11700 nM

CC(C)NC[C@@H](C(=O)N1CCN(c2ncnc3c2[C@H](C)C[C@H]3O)CC1)c1ccc(Cl)cc1
inactive: [2] | [7] | [5]
active: [1] 2930 nM | [4] 4140 nM | [10] 11700 nM | [6] 737 nM

O=C(Nc1cc2cc[nH]c2cn1)c1ccccc1
inactive: [9]
active: [1] 14700 nM | [8] 16500 nM | [3] 9270 nM | [4] 1850 nM | [5] 14700 nM

Cc1cnc(Nc2ccc(CN3CCOCC3)cc2)nc1Nc1cccc(S(=O)(=O)NC(C)(C)C)c1
active: [1] 14700 nM | [8] 10400 nM | [3] 4650 nM | [4] 3290 nM | [10] 4140 nM | [9] 4650 nM | [6] 5220 nM

COc1ccc(C(C)=O)c(O)c1
not listed: [4] | [7]
inactive: all other assays above

CC(C)C[C@H](NC(=O)CNC(=O)c1cc(Cl)ccc1Cl)B1OC(=O)CC(CC(=O)O)(C(=O)O)O1 (stereo partly specified)
active: [1] 233 nM | [2] 165 nM | [7] 147 nM | [3] 522 nM | [4] 465 nM | [5] 16500 nM | [9] 827 nM | [6] 233 nM

C#CCC(Cc1cnc2nc(N)nc(N)c2n1)c1ccc(C(=O)N[C@@H](CCC(=O)O)C(=O)O)cc1 (stereo partly specified)
active: [2] 117 nM | [8] 369 nM | [4] 41.4 nM
inactive: [1] | [10] | [5] | [6]

CCN(CC)Cc1ccc2cc(COC(=O)Nc3ccc(C(=O)NO)cc3)ccc2c1
not listed: [5] | [8]
inactive: all other assays above

C=CC(=O)N1CCc2ccc(-n3c(=O)ccc4cnc5ccc(-c6cnn(C)c6)cc5c43)cc21
active: [1] 2930 nM | [2] 9270 nM | [7] 9270 nM | [3] 4650 nM | [4] 5220 nM | [9] 5220 nM | [6] 8270 nM

O=C1c2c(O)cccc2[C@@H]([C@@H]2O[C@H](CO)[C@@H](O)[C@H](O)[C@H]2O)c2cc(CO)cc(O)c21
inactive: [1] | [2] | [5] | [6]

Cc1cc(Nc2ncc3c(n2)N(C)C(=O)N(c2cc(NC(=O)c4cccc(C(F)(F)F)c4)ccc2C)C3)n(C)n1
active: [1] 465 nM | [2] 14700 nM | [4] 329 nM | [10] 465 nM | [9] 369 nM | [6] 208 nM
